# According to PubChem BioAssay (NCI):
# The panel holds about 83,000 compounds, 20% with a hit somewhere; the sample as a whole holds those more often.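 Step 1: grow cells in 96-well plates. Step 2: add test compound at a single concentration. Step 3: incubate 48 h. Step 4: record percent growth.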 A number with no mark means an inactive call. Active and inactive are the calls of the source. Rule for the calls: active = growth percent below 10; inactive = the rest.
# Legend:
# Experiment in all cases: NCI-60 one-dose screen, 48 h (100 = growth as untreated, 0 = no growth, -100 = all killed)
# Conditions in all cases: 10 µM unless noted
# [1] = tested on: NCI-H23 lung
# [2] = tested on: NCI-H226 lung
# [3] = tested on: NCI-H322M lung
# [4] = tested on: HOP-62 NSCLC
# [5] = tested on: NCI-H460 lung
# [6] = tested on: NCI-H522 lung
# [7] = tested on: A549/ATCC NSCLC
# [8] = tested on: 786-0 renal
# [9] = tested on: COLO 205 colon
# [10] = tested on: DU-145 prostate
# [11] = tested on: K-562 leukemia
# [12] = tested on: MALME-3M melanoma
# [13] = tested on: MDA-MB-231 breast
# [14] = tested on: RXF 393 renal
# [15] = tested on: SF-268 CNS
# [16] = tested on: SF-295 CNS
# [17] = tested on: SF-539 CNS
# [18] = tested on: UACC-257 melanoma
# [19] = tested on: M14 melanoma
Structure (SMILES),growth [1],growth [2],growth [3],growth [4],growth [5],growth [6],growth [7],growth [8],growth [9],growth [10],growth [11],growth [12],growth [13],growth [14],growth [15],growth [16],growth [17],growth [18],growth [19]
COc1ccccc1/C=N\Nc1ccc([N+](=O)[O-])cn1,101%,98.7%,107%,106%,123%,101%,105%,105%,102%,114%,112%,117%,103%,115%,105%,96.3%,98.7%,108%,94.4%
CS(=O)(=O)c1ccc(C(=O)N/N=C/c2ccc3c(c2)OCO3)cc1,96.9%,91.1%,96.2%,96.8%,107%,86%,67.7%,102%,110%,108%,85.5%,105%,107%,120%,104%,101%,105%,59.1%,106%
O=C(O)C(CCc1ccccc1)NCc1ccccc1 (centres undefined),94.9%,106%,103%,93.3%,116%,87%,99.7%,100%,97.3%,95.7%,113%,89.8%,91.4%,128%,98.4%,103%,89.8%,99.4%,79.6%
CCCNCCC(C)=O,95.1%,108%,119%,106%,103%,99.6%,95.6%,110%,108%,122%,98.5%,121%,113%,127%,115%,97.1%,114%,91.7%,105%
CCOC(=O)C1C(=O)C=C(c2cc(OC)c(OC)c(OC)c2)CC1c1sc(N(C)Cc2ccccc2)nc1Cl (centres undefined),87.3%,74.1%,83.2%,78.3%,86.3%,67%,71.6%,85.9%,97.1%,106%,66.4%,104%,82.9%,81.5%,73.6%,89.3%,95.6%,90.4%,92%
COc1ccc(C(=O)N2N=C(c3ccc(F)cc3)CC2c2cn(-c3ccccc3)nc2-c2ccccc2)cc1 (centres undefined),51%,91.2%,80%,40.5%,53.3%,52.4%,41.1%,69.6%,57%,57.5%,40.3%,73.7%,60.2%,73.7%,70.1%,65.1%,85.7%,78.6%,55%
COc1ccc(C(=O)C(CN(C)C)c2ccc(OC)cc2)cc1 (centres undefined),89.8%,84.2%,93.2%,96%,86.3%,-27.1% (active),86.3%,28.6%,57.4%,7.55% (active),16.3%,84.9%,59.4%,55.8%,60.2%,101%,78.8%,45.3%,60.6%
C=CCOc1ccc2c(C)cc(=O)oc2c1,102%,109%,126%,112%,99.6%,93.3%,89.6%,109%,138%,109%,99.4%,132%,128%,134%,109%,99.8%,103%,105%,122%
Clc1ccc(Cl)c(N=Cc2ccc3c(c2)OCO3)c1,99.2%,103%,108%,101%,116%,88.7%,96.9%,110%,109%,120%,103%,111%,124%,111%,105%,106%,116%,103%,102%
COc1ccc(C2c3cccn3-c3ccccc3N2C(C)=O)cc1 (centres undefined),99.3%,97.3%,82.6%,88.8%,97.4%,122%,110%,106%,100%,108%,42%,93%,103%,99.2%,95.8%,98.7%,108%,109%,96.2%
CC1OC(n2c3ccccc3c3c4c(c5c6ccccc6[nH]c5c32)C(=O)N(CCN2CCOCC2)C4=O)CC(O)C1O (centres undefined),16.3%,17%,59.1%,-5.89% (active),3.35% (active),10.6%,12.2%,6.66% (active),20%,18.1%,18.4%,49.1%,74.5%,33.4%,29.8%,6.46% (active),8.58% (active),31.8%,6.29% (active)
CC(C)OC1OC(OC(C)C)C(OC(C)C)OC1OC(C)C (centres undefined),94.9%,99.9%,98.1%,123%,104%,70.9%,92.4%,99.4%,112%,112%,92.5%,119%,91.8%,127%,96.5%,109%,105%,92.2%,99.2%
C=CCCCCOc1cccc(/C=C2\N=C3SCCCN3C2=O)c1,102%,94.3%,84.6%,94.5%,103%,83.3%,93.2%,95%,101%,108%,91.5%,115%,88.6%,114%,110%,96%,104%,112%,103%
NS(=O)(=O)c1ccc(CCn2c(SCC(=O)N/N=C/c3cc4ccccc4[nH]3)nc3ccccc3c2=O)cc1,58.8%,76.6%,83.7%,68.7%,30.4%,19.5%,84.3%,78.9%,74.4%,64.8%,27.5%,38.8%,61.7%,91%,89.2%,90.9%,82.8%,82.6%,74%
COc1cc(/C=C\c2cc(/C=C\c3ccc(O)c(OC)c3)n(C(=O)Nc3ccc(C(F)(F)F)cc3)n2)ccc1O,51.3%,82.7%,82.7%,62.9%,18.3%,7.32% (active),43%,20.1%,51.3%,47.6%,9.45% (active),52.3%,54.8%,22.7%,37.1%,83.4%,29%,25%,29.5%
CCOC(=O)CCN(CCC(=O)OCC)c1ccccc1,101%,98.4%,110%,86%,111%,89.8%,99.6%,105%,93.7%,111%,121%,120%,111%,81.3%,93.6%,107%,92.4%,96.4%,86.6%
